Assay results published in PubChem BioAssay AID624330 (Southern Research Specialized Biocontainment Screening …, 2012).
Among all 340,000 compounds or so, about 2,100 (0.62%) were called active.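 The calls were made as follows: active = first-screen hits whose inhibition reached a set limit at any dose in the follow-up dose series; inconclusive = inhibition above the set first-screen limit but never retested; inactive = the rest.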 Not all results are given here. Measured potencies and affinities stand elsewhere.

biological target: Rac GTPase-activating protein 1 (Homo sapiens) (UniProt Q9H0H5); assay: blockers of MgcRacGAP-driven Rac1 GTP hydrolysis – biochemical, ADP Hunter fluorescence, primary and confirmatory, confirmation (AID 624330); settings: MgcRacGAP-stimulated Rac1 GTP hydrolysis, at 30 µM, active compounds read high, GST-tagged Rac1 F28L mutant substrate;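 also: fluorescence reports GDP produced by GAP-driven GTP hydrolysis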
Sequence (Q9H0H5 whole entry, looked up): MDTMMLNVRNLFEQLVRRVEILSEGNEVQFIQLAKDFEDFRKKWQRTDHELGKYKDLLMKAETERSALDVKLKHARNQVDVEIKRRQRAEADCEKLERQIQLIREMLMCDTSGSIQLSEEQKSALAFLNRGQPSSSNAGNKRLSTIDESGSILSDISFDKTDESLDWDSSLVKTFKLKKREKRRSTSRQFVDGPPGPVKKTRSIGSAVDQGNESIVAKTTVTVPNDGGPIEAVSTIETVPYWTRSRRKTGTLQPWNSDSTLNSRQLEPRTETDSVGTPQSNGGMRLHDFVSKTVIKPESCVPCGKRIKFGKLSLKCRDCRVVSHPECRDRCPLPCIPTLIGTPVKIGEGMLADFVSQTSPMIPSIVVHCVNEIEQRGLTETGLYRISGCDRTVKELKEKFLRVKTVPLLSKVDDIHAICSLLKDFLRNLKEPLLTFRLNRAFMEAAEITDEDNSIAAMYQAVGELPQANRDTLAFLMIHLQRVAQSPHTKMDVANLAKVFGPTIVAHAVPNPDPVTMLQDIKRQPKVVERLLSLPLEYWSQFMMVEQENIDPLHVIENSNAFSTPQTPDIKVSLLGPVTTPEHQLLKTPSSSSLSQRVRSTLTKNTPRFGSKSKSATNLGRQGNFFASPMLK

inhibition, inactive:
O=C(O)CN1C(=O)NC2(CCc3ccccc32)C1=O (stereo unspecified) 2.93%
Cc1noc(C)c1S(=O)(=O)N1CCCC(C(=O)NCC2CCCO2)C1 (stereo unspecified) 4.53%
COc1ccc(NC2CCCN(C(=O)CCN3CCOCC3)C2)cc1 (stereo unspecified) 12.5%
CC(C)c1ccc(NC2CCCN(C(=O)CCN3CCCO3)C2)cc1 (stereo unspecified) 2.53%
COc1ccc(NC2CCCN(C(=O)CCCN3CCCCC3=O)C2)cc1 (stereo unspecified) 29.9%
CC(C)c1ccc(NC2CCCN(C(=O)CN3CCOC3=O)C2)cc1 (stereo unspecified) 8.4%
CC(C)c1ccc(NC2CCCN(C(=O)CCN3Cc4ccccc4C3=O)C2)cc1 (stereo unspecified) 4.84%
COc1ccc(NC2CCCN(C(=O)CN3CCOC3=O)C2)cc1OC (stereo unspecified) 22.5%
CN1OC[C@@H]2CN(Cc3cc(Cl)cc(Cl)c3)[C@H](c3cccc(-c4ccc(C#N)cc4)c3)C[C@@H]21 13.8%
COc1ccc(OCc2nnc(SCC(=O)N3CCCC3)o2)cc1 5.88%
CC1CN(Cc2ccccc2Cl)CC(C)O1 (stereo unspecified) 16.3%
O=C(COc1ccccc1[N+](=O)[O-])Nc1cccc(C(=O)Nc2ccccc2C(=O)O)c1 17.3%
C=CCC1NS(=O)(=O)O[C@H](CCCC)[C@@H]1O (stereo partly specified) -14.4%
O=C(O)CCC(=O)OCCc1cc2ccccc2c(=O)o1 -1.63%
O=C(c1ccc(=O)n(Cc2ccc(Cl)c(Cl)c2)c1)N1CCOCC1 1.2%
CC(C)N1C(=O)CSC1c1ccc(Br)cc1 (stereo unspecified) 9.21%
Cc1ccccc1/C=N/NC(=O)c1cccnc1 4.63%
Cc1ccsc1/C=N/NC(=O)c1cccnc1 6.67%
COc1ccc(/C=N/NC(=O)c2cccnc2)c2ccccc12 10.9%
O=C(N/N=C/c1cccc2ccccc12)c1cccnc1 7.15%
COc1ccccc1CNC(=O)CCNS(=O)(=O)/C=C/c1ccc(C)cc1 -0.75%
COc1cc(NC(C)CCCN)c2ncccc2c1Oc1ccccc1 (stereo unspecified) 1.99%
COc1cc(NC(C)CCCN)c2ncccc2c1 (stereo unspecified) -2.49%
COc1cc(NC(=O)c2cccnc2SC)cc(OC)c1OC 9.4%
Nc1ccc(Br)c2cccnc12 9.68%
COc1cc(N)c2ncccc2c1Br 20%
COc1cc(N)c2ncccc2c1Cl 7.55%
CCOC(=O)N1CCN(c2ccc(N3C(=O)CCCC3=O)cc2[N+](=O)[O-])CC1 4.36%
O=C(CCNS(=O)(=O)c1ccc2[nH]c(=O)oc2c1)Nc1ccccc1 -24.4%
COc1ccc(OC)c(C(C[N+](=O)[O-])c2c(C)cc3ccccn23)c1 (stereo unspecified) 5.52%
Cc1c(N2CCCCC2)[nH]c2ccccc12 8.41%
Cc1cccc(OCC(=O)Nc2ccc(N3CCN(C(=O)c4ccco4)CC3)cc2)c1C 8.56%
Cn1c(-c2ccc(F)cc2)cnc1NCc1ccc(F)cc1 16.6%
Cn1c(-c2ccc(F)cc2)cnc1NCc1cccc(F)c1 9.97%
Cn1c(-c2cccc(Br)c2)cnc1NCc1cccnc1 29.7%
Cn1c(-c2ccc(Br)cc2)cnc1NCc1cccnc1 18.7%
COc1cc(CNc2ncc(-c3ccc(Br)cc3)n2C)cc(OC)c1OC 29.8%
Cn1c(-c2ccc(Br)cc2)cnc1NCc1ccc(C#N)cc1 21.2%
C[C@H](CO)N1C[C@H](C)[C@@H](CN(C)S(=O)(=O)c2ccc(F)cc2)Oc2c(NC(=O)Cc3ccccc3)cccc2C1=O 9.78%
CCCc1nc2ccccc2c(=O)n1NC(=O)c1c(O)c2ccccc2n(C)c1=O -1.3%
Cc1ccc(N=C2C(=O)Nc3ccccc32)cc1C 1.21%
O=C1Nc2ccccc2C1=Nc1ccc(F)cc1 6.47%
COc1cccc(NC(=O)C(c2ccccc2)N2CCNC(=O)C2)c1 (stereo unspecified) -3.03%
CN(CC(=O)Nc1c(Cl)cccc1Cl)C(=O)Cc1ccc2c(c1)CCC2 4.3%
CC[n+]1c(/C=C/c2ccc(OC(C)=O)c(OC)c2)ccc2ccccc21 27%
COc1ccc(/C=C/c2ccc3ccccc3[n+]2C)cc1OC -0.83%
O=C(/C=C/Nc1ccc(F)cc1)c1cccs1 8.26%
Cc1ccc(N/C=C/C(=O)c2cccs2)cc1 1.9%
COc1ccc(C)cc1N(CC(=O)Nc1cccnc1)S(=O)(=O)c1ccc(C)cc1 3.72%
O=C(CCSc1nnc(-c2ccco2)o1)Nc1ccc(Cl)cc1 5.12%
Cc1ccc(S(=O)(=O)N2CCOCC2)cc1C(=O)NC1CCCC1 6.35%
NC(=S)N/N=C/c1ccccc1O 10.3%
COC(=O)c1cccc(/C=N/NC(N)=S)c1O 14.2%
COc1ccc(N(C(C)=O)S(=O)(=O)c2cc(OC)ccc2OC)cc1 12.7%
COc1cccc(N2CCN(c3ncccn3)CC2)c1 5.71%
COc1ccc(N2CCN(c3ccc(N)cc3C#N)CC2)cc1 27.6%
COc1ccnc(N2CCN(c3ccccc3)CC2)c1C#N 8.98%
COc1ccc(C(=O)N2CCN(c3ncccn3)CC2)cc1 0.88%
COc1ccc(C(=O)NCC(=O)OCc2ccc(Br)cc2)cc1 11.1%
CC(c1nccs1)N(C)C(=O)CCc1nnc(Cc2c[nH]c3ccccc23)o1 (stereo unspecified) 11.5%
COC(=O)C1=C(C)N(CC2CCCO2)C(=O)C1 (stereo unspecified) 4.38%
O=C1/C(=C/c2ccc(O)cc2)SC(=S)N1CC1CCCO1 (stereo unspecified) 31.1%
O=C(N/N=C/c1ccc(-c2ccccc2C(=O)O)o1)c1cccs1 11.8%
COc1ccc(-c2noc(-c3ccccc3C(=O)NCc3ccco3)n2)cc1 8.25%
CCCNC(=O)CN1CCN(c2cc3ccccc3c(Cl)n2)CC1 4.31%
CC(=O)Nc1ccc(Oc2nc(C(F)(F)F)nc3ccccc23)cc1 11.9%
Cc1cccc(Oc2nc(-c3ccccn3)nc3ccccc23)c1 11.2%
CC(C)(C)S(=O)(=O)N1C[C@@H]2CC/C=C\C/C(c3ccccc3)=C\2[C@H]1CCO 6.06%
C=C1CCN([C@@H](CC(C)C)C(=O)NCc2ccc(OC)cc2)S(=O)(=O)c2ccccc21 13.2%
COc1ccc2ccccc2c1C1NC(=O)NC(C)=C1[N+](=O)[O-] (stereo unspecified) 1.63%
CN(C)c1ccc(/C=C/c2nc3ccccc3s2)cc1 13.3%
CC[n+]1c(/C=C/c2ccc(OC)c(OC)c2)ccc2ccccc21 11.3%
CCN(CC)c1ccc(/C=C/c2ccc3ccc(OC)cc3[n+]2CC)cc1 12.8%
C[n+]1c(/C=C/c2ccc3c(c2)OCO3)ccc2ccccc21 -4.73%
CN(CCCS(=O)(=O)[O-])c1ccc(/C=C/c2ccc3ccccc3[n+]2C)cc1 9.16%
CC[n+]1c(/C=C/C=C/N(C(C)=O)c2ccccc2)sc2ccccc21 23.1%
COc1ccccc1N1CCN(C(=O)C(=O)c2cn(CC(=O)N3CCCCCC3)c3ccccc23)CC1 4.2%
Cc1ccc2oc(=O)c3cnn(CC(=O)N(CCCN4CCOCC4)Cc4ccco4)c3c2c1 5.12%
CCCCNC(=O)CCC(=O)Nc1ccc2nc(N3CCN(C)CC3)cc(C)c2c1 11.9%
CCCN(CCC)CCNC(=O)CCC(=O)Nc1ccc2nc(N3CCN(C)CC3)cc(C)c2c1 26.7%
CCN(C(=O)CN1C(=O)c2ccc([N+](=O)[O-])cc2C1=O)C1CCCCC1 -1.26%
COc1cccc(OCC(O)CNC2CCCC2)c1 (stereo unspecified) -1.44%
CCC(CC)CN1C(Nc2ccccc2)=NC[C@@H]1C 1.3%
C=CCc1cc(/C=C2/NC(=O)N(CC(=O)OC)C2=O)cc(OC)c1O 10.1%
O=C(CSc1nc(C2CCCCC2)n(-c2ccccc2)n1)NCC(F)(F)F 8.72%
NC(=O)NC(=O)CSc1nc(C2CCCCC2)n(-c2ccccc2)n1 3.47%
O=C(Nc1nccs1)C1CC(=O)N(CCc2ccc(F)cc2)C1 (stereo unspecified) 6.31%
Nc1nonc1-n1nnc(C(=O)N/N=C/c2cccc(Cl)c2)c1CN1CCCCCC1 3.77%
C=CCOC1COC2C(OCC=C)COC12 (stereo unspecified) 3.53%
CC(=O)NCCOc1cccc2ccccc12 -4.94%
COc1ccc(OCCCNCCc2ccccc2)cc1 4.94%
Cc1ccc(OCCCCNC(C)c2ccccc2)c(C)c1 (stereo unspecified) 28.7%
c1ccc(CCNCCOc2ccccc2)cc1 17.6%
Cc1ccc(S(=O)(=O)N2CC=C(C(=O)NCc3ccccc3)CC2)cc1 6.07%
CC(=O)c1ccc(NC(=O)C[n+]2ccccc2)cc1 10.2%
CCOc1ccc(CCNC(=O)COC(=O)c2cc(OC)c(OC)cc2[N+](=O)[O-])cc1OCC -1.41%
Cc1ccc(NC(=O)CN(C)Cc2nc3ccccc3c(=O)[nH]2)c(Br)c1 4.68%
COCCNc1nc(=S)[nH]c2cc(OC)c(OC)cc12 15.3%
COCCCNc1nc2cc(OC)c(OC)cc2c2nc(-c3ccccc3)nn12 2.71%
CCOc1cc2nc(-c3ccc(OC)c(OC)c3)nc(NCCCN3CCOCC3)c2cc1OC 18.4%
CCOCCCNCc1ccc(OC)c(OC)c1 13.9%
